# Measured values from the supplement of paper PMC12632987.
# The full ranking holds about 4,500 sequences; the median of “median log2 fold change of GCK-ALFA target abundance (FLAG IP / Myc IP barcode read proportion)” is about 0.078, and the lowest 2% start at about -0.6. This excerpt belongs to a sample that is enriched for the lowest values.
# B1: GBRAP_78_6654 (protein)
# chain: EVEELIDKAMEHLDKAAKLTKKLDEESRNELLDLLVEAASHILLSEENGFDLEELKEALEYLKKALEYAKSLNTPVAKEIAEELEKAIEYLEKAIKLLEE
# B2: GBRAP_52_6036 (protein)
# chain: SRERMRRLAQEIVDLAKAGDLEGARALAREAVETLSEEELRLLGEELARLAREAAPEDLDAIMEVAFILADALVEGGYDEVLADDLLARVAAAAVENLQA
# B3: GBRAP_52_6031 (protein)
# chain: SRERMRALARELIDLVLAGRDDEARALAEELVATLSEEELRLLGEELARLTREAAPEDLDAYMRAAEIVADALEAAGYDEVLADDLLARVAAAAVENLAR
# B4: GBRAP_196_5416 (protein)
# chain: KYLEEIKELEKESEEEVKDIELSDWTIVVNFTPENLEEEAEKTAEIAKDLGNPEIVIVHDGTLEEMLEALKLLREKLKEKGVVSKISVDSRAREEAEEKA
# B5: GBRAP_84_7000 (protein)
# chain: MREEEIEKLVDYLAENSSLELLKKLYVYLLLKNDNKGATRLLSYLLEKDPEAAAEALDKATEAALEEKEEEVKKELLELAKKEGEEIYKKVKKLIELLEE
# B6: GBRAP_160_4655 (protein)
# chain: SAELEELLEKIREIFEEALEMMKGETHEQRVAIARVMKGDVILLLEESPSVSDETVDEVDEVMDELVETIEENPDWTDEEIEEKIDEALEEIEEILEEDF
# B7: GBRAP_11_2732 (protein)
# chain: KKEKLEEIRELAERLAELLQRLIEEGPEDEELRREAEEQLRKLEELVKEYGDEDLKKLVEIIREEWERAQEDPETAVEHLRNALAAARVLAGQVLLEIEE
# B8: GBRAP_128_3559 (protein)
# chain: SVEERVEKAKELLEKIKNSDVEEARKYAEELAKLLEEADEESLEAIVETILERLPELSVEHLDVLADVFRERIPEADPRTAEALAEIQVEALNEAEEKEE
# B9: GBRAP_128_3586 (protein)
# chain: SVEAVRAETRALMAAMKTADDATAKALATELAARFTTLSLEEAEAAAEVIEEELPGLSAEHLDILADALRAALPAMTPEKAELAADVLVAALNEAEEKDE
# B10: GBRAP_166_4874 (protein)
# chain: GLEELLEKARKEIRELLKKASEADDEERVELYIEIGEIIEELREAGAPKEAILELVREALKEAKELGLDVRLLAGIIINVTDFDEEEIDELDKIVEEVLK
# B11: GBRAP_11_2667 (protein)
# chain: KKEVYKKAAELAKELAKTVKKLIEEGIDNEELIKKAEELLKELKELAKKELDKASQKEVEVLEEIWKEAKEDKENSLKYWELLLAGARVLEGNFLLEYDE
# B12: GBRAP_160_4272 (protein)
# chain: SPEREELIEDIEEDREEILELVDKISPEEVRNFAVTSLGSHLLEAIDLGLVTDEQEDELMEIVDELEKELKEAENASKEEIKKIITEHYDKAIEILKKAK
# B13: GBRAP_166_4873 (protein)
# chain: HMEELLKKAEKEIEKLLKEASEADEEEQVELYIEIGEIIEELKEAGASLEDILELIERTLKEAKKLGLDVKKLAGIIINVTDFNEEEIDKIDEIVEKVLK
# B14: GBRAP_14_3780 (protein)
# chain: MEKIEEIIREKAEEIIELLTEIAPEKAEEITEIVEEVVERTIARIKETGNAEEAAEEGRDELLARIAELTADLPAETRARMLAVVAVEFGQAILEIEELL
# B15: GBRAP_125_2986 (protein)
# chain: EEEELLEDLREIFKALGLSEEDAEEAVKLAREFSLKQTLYALMAALGAEEVADAVAKLTEEQAKEVVKEASEYIKKNPNITPEEVVELLLELAKKQLAKA
# B16: GBRAP_78_6666 (protein)
# chain: ELEKIIDETLELLTEVIRASKSLPPEVQEAVLDEAVEAATELEEIEEEGPNLEELEEAIKHLEKLLELLEKNKSPELEPLIEKLKKQIEKLKKAKEELEK
# B17: GBRAP_95_7066 (protein)
# chain: EEDREIAEDLIDTAEDLVEIGLYEQAARAAKAAVEVLKEIGETGELALRAAEVLVKVAEATGDEEAAEAAKEVLERIREAGGDEERIKELEKRLEEAKKK
# B18: GBRAP_184_5265 (protein)
# chain: KVLERTIKAENVEELIAKMEEVRKEALATGADVIILLEVEKLTKEMIDALFAQLKALRDAGYKGKITVGIDADLTEEMIDYVIKKADEAGVNVVLAISEE
# B19: GBRAP_84_6999 (protein)
# chain: STDEEIIELAKEIFDRVKGEAAVKILALVLLKVTGETATRILNYALERDPQVAYDALSLAYEVVSEDKEEELEEEARRLMAEESPEVRAKFERLLELMKA
# Biological target: GABARAP, O95166
# Sequence (O95166 whole entry, the tested form may be a part): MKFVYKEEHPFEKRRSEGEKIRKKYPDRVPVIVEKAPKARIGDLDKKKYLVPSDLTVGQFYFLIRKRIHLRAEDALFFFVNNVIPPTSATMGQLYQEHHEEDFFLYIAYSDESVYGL
# Assay: median log2 fold change of GCK-ALFA target abundance (FLAG IP / Myc IP barcode read proportion) (log2 ratio); each designed protein is fused to an ALFA-tag nanobody in HEK293 cells to bring the named protein to FLAG-tagged glucokinase (GCK); Myc marks an untargeted standard; higher = target protein stabilised (more abundant)
# Conditions: target protein: 3xFLAG-MCP-GCK-ALFA reporter; HEK293 landing pad (RPLP)
# How it was run: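 Binders fused to an ALFA nanobody were recombined as a library into HEK293 landing-pad cells, which were induced with 2 μg mL^−1 doxycycline and then transfected to express a FLAG-tagged target and a Myc-tagged standard. After 48 h, circular RNA barcodes recovered by anti-FLAG and anti-Myc immunoprecipitation of lysates were reverse transcribed, amplified and sequenced. Each binder's target abundance is the median log2 ratio of FLAG to Myc barcode read proportions, from barcodes present at ≥10^−7 in both replicates, binders carrying ≥3 barcodes per replicate, a 10^−6 pseudocount and pooled replicates.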
row,Binder,median log2 fold change
1,B1,0.0422
2,B2,-0.791
3,B3,-0.202
4,B4,0.451
5,B5,0.0601
6,B6,-0.612
7,B7,0.303
8,B8,0.095
9,B9,0.296
10,B10,0.0131
11,B11,-0.102
12,B12,0.239
13,B13,-0.298
14,B14,-0.0168
15,B15,-0.643
16,B16,0.274
17,B17,0.142
18,B18,-0.0191
19,B19,-0.601
